Source: PubChem BioAssay
Jurkat NFkB inh: inhibitors of induced NF-kB luciferase reporter, primary screen, TCR NF-kB activation inhibitor project, cell-based, luminescence, uHTS. Jurkat, PMA/ionomycin-induced NF-kB luciferase reporter. inhibition, % at 4 µM. 0.53% of 330,000 active. AID 435003, 2010; in the data active means inhibition above about 50%
Mdm2-MdmX inh: inhibitors of human Mdm2-MdmX association, primary screen, cell-based, luminescence, split luciferase, SaOS-2, uHTS. inhibition, % at 8 µM. 3% of 330,000 active. Protein Mdm4 (Homo sapiens) + E3 ubiquitin-protein ligase Mdm2 (Homo sapiens), …. SaOS-2 split-luciferase Mdm2/MdmX complementation;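 active means inhibition of at least 50% at 8 µM in the primary screen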
CSC inhib: cancer stem cell viability inhibitors, primary screen, luminescence; cancer stem cell-like cells viability; inhibition, % at 7.5 µM; 1.1% of 300,000 active; in the data active means inhibition above about 75%; inconclusive means no clear call, values can overlap the other calls; tested in HMLE shEcad cells
Gli-Sufu antag: Gli-Sufu pathway antagonists, primary screen, luciferase luminescence, Sufu-KO-LIGHT cells, uHTS; Sufu-KO-LIGHT fibroblasts, Gli luciferase reporter luminescence; inhibition, % at 5 µM; 0.74% of 340,000 active;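 active means inhibition above about 55%, limit read from the data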;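 further: 0% = DMSO-treated cells and 100% = wells with medium but no cells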
697 NFkB inh: inhibitors of PMA/ionomycin-induced NF-kB reporter, 697 cells, primary screen, B-cell NF-kB inhibitor project, cell-based, luminescence, uHTS. AID 435022, 2010. inhibition, % at 4 µM. 0.33% of 330,000 active. 697 B-cell NF-kB luciferase reporter, 16 h; in the data active means inhibition above about 35%
Beta cell apopt: inhibitors of cytokine-induced beta cell apoptosis, primary screen, luminescence; INS-1E cytokine-induced death, ATP luminescence, 48 h; percent of positive-control rescue, neutral wells zero; protection from apoptosis, % (test concentration not listed); 0.8% of 300,000 active;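 active means Every replicate reaches about 75%, or at least half do and their mean reaches it too, limit read from the data; inconclusive means At least half of replicates reach the limit but their mean does not; inactive means Under half of replicates reach the limit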;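 further: 0% = cytokine-treated negative control wells and 100% = positive control rescue; higher means more ATP so stronger rescue from cytokine killing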
Jurkat NFkB conf: PMA/ionomycin-induced NF-kB reporter inhibitors, Jurkat retest, confirmation, T-cell NF-kB inhibitor project, cell-based, luminescence, single concentration | inhibition, % at 4 µM | Jurkat NF-kB luciferase, 16 h | shares compounds with Jurkat NFkB inh | AID 435020, 2010 | 27% of 2,700 active;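 active means inhibition reaching about 45% at 4 µM in either replicate, limit read from the data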;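 further: plate controls were PMA/ionomycin stimulated DMSO wells for no effect and unstimulated DMSO wells for full effect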
697 NFkB conf: PMA/ionomycin-induced NF-kB reporter inhibitors, 697 retest, confirmation, B-cell NF-kB inhibitor project, cell-based, luminescence, single concentration | shares compounds with 697 NFkB inh | 697 B-cell NF-kB luciferase, 16 h | inhibition, % at 4 µM | 35% of 2,000 active | AID 449746, 2010; in the data active means inhibition mostly above about 28%, no sharp cut-off; inactive means mostly below about 22%
Mdm2 MdmX conf: Mdm2-MdmX complex disruptors, retested hits, confirmation, luminescence, single concentration | shares compounds with Mdm2-MdmX inh | Mdm2-MdmX binding, luminescent assay | inhibition, % at 8 µM | 55% of 10,000 active | AID 489028, 2010; in the data active means inhibition above about 40%
Full FLuc ctr: full-length luciferase signal inhibition, confirmation, counter-screen for Mdm2/MdmX interaction inhibitor project, cell-based, single concentration, SaOS-2; 77% of 6,200 active; SaOS-2 full-length luciferase counterscreen, luminescence; inhibition, % at 8 µM; shares compounds with Mdm2-MdmX inh; AID 504607, 2011;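 active means mean inhibition at 8 µM reaching about 37%, which flags the compound as non-specific, limit read from the data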;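 further: p53-null SaOS-2 cells with luciferase driven by a doxycycline-inducible promoter; compound on cells about two nights before reading with doxycycline added after day one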
Starred values were filed as active, the others as inactive; u = inconclusive; x = no result shown; ! = not confirmed by another sample. Compounds with a hit are over-represented: about 4.5% of the library has one in this group of screens.

SMILES	Jurkat NFkB inh	Mdm2-MdmX inh	CSC inhib	Gli-Sufu antag	697 NFkB inh	Beta cell apopt	Jurkat NFkB conf	Mdm2 MdmX conf	Full FLuc ctr	others
COc1ccc(C(C(=O)NCC2CCCO2)N(Cc2ccccc2)C(=O)CNC(=O)c2ccco2)cc1OC (centres undefined)	-14	2	13	4	-16	-7	x	x	x
CS(=O)(=O)N1CCN(c2ccccc2NC(=O)c2ccc(-c3ccc(Cl)cc3Cl)o2)CC1	8	21	-8	-5	1	21	x	x	x
C=CCOc1ccc(CN(C)CC(O)COc2cccc3ccccc23)cc1 (centres undefined)	-36	23	29	-14	-19	2	x	x	x
CCOc1ccccc1N1CCN(C(=O)c2cc(-c3cccnc3)nc3c(Cl)cccc23)CC1	68*	88*	1	2	-31	-7	13	83*	52*
O=C(C[n+]1ccc(/C=C/c2ccccc2)cc1)c1ccc2c(c1)OCCO2	54*	75*	-5	9	8	-1	18	29	x
CC(=O)Nc1ccc(S(=O)(=O)N2CCCc3ccccc32)cc1	63*	58*	55	-8	-48	15	34	59*	51*
CCOC(=O)c1[nH]c(C)c(C(=O)Nc2ccccc2C)c1C	53*	56*	x	-13	-60	18	39	62*	49*
Cc1cccc(OCC(O)Cn2c(=N)n(Cc3ccccc3)c3ccccc32)c1 (centres undefined)	62*	88*	27	8	-42	1	18	64*	64*
COc1cccc(/C=N/Nc2ncnc3scc(-c4ccccc4)c23)c1O	73*	82*	111*	88*	-20	103*	57*	80*	14
O=C(Cc1ccccc1)Nc1cccc([N+](=O)[O-])c1	14	16	1	-6	5	-2	x	x	x
Cc1ccc(C2C=C(c3ccccc3OC(F)F)Nc3ncnn32)cc1 (centres undefined)	-11	22	24	-8	5	-1	x	x	x
N#Cc1ccc(C(=O)OCC(=O)N2CCCC2)cc1	-1	8	17	-5	7	-7	x	x	x
CCC(=O)NC(c1cccs1)c1ccc2cccnc2c1O (centres undefined)	63*	82*	106*	81*	-41	107*	47*	84*	23
COc1cc(NC(=O)c2sc3ncn(CC(=O)N4CCCCC4)c(=O)c3c2C)cc(OC)c1OC	-2	7	13	16	-2	0	x	x	x
O=C(C#Cc1ccccc1)Nc1cccc(F)c1	73*	98*	114*	-8	-100	97*	-46	100*	30
Cc1cc(O)c2c(c1O)C(=O)[C@]13C(=C2O)C(=O)[C@@H]2[C@@H](O)[C@H]1[C@@H]1[C@H](O)[C@H]3C(=O)C3=C(O)c4c(O)cc(C)c(O)c4C(=O)[C@]312	85*	87*	x	78*	44*	x	87*	85*	23	697 NFkB conf=-18
CCn1c(/C=C/c2ccccc2)nc2ccccc21	-170	-164	17	-82	-135	26	-134	x	x
Cc1c(C(=O)N/N=C/c2ccc(N(C)C)cc2)[nH]c2ccc(Cl)cc12	50*	65*	52	27	13	28	0	51*	69*
Cc1ccc2cccc(NS(=O)(=O)c3ccccc3)c2n1	99*	84*	-5	54	-8	22	43	95*	23
Cc1nc(-c2ccccc2)sc1-c1ccn[nH]1	-185	-195	1	-139	-201	-2	-118	x	x
O=C(CN1C(=O)/C(=C/c2cccc(Br)c2)SC1=S)NC1=NCCS1	-6	27	10	-1	8	-3	x	x	x
Cc1nc2cc(NC(=O)c3ccc(Br)s3)ccc2s1	-221	-230	-8	-46	-14	-3	-55	x	x
O=C(CCl)N=c1sccn1Cc1ccc(Cl)cc1Cl	97*	100*	0	95*	98*	69	69*	100*	54*	697 NFkB conf=102*
O=C(Cc1ccc(N2CCNC2=O)cc1)N1CCCC(Nc2ccc(F)c(F)c2)C1 (centres undefined)	63*	54*	83*	-3	-53	2	16	75*	56*
CCN(CC)C(=O)[C@H]1CC(CC(=O)NCc2cccc(C(F)(F)F)c2)C(=O)N2CCc3c([nH]c4ccc(OC)cc34)[C@]12C (some centres undefined)	x	38	x	-3	25	x	x	x	x
SMILES	Jurkat NFkB inh	Mdm2-MdmX inh	CSC inhib	Gli-Sufu antag	697 NFkB inh	Beta cell apopt	Jurkat NFkB conf	Mdm2 MdmX conf	Full FLuc ctr	others
Cc1cc[n+](C2=C([O-])c3ccccc3C(=O)/C2=N\S(=O)(=O)c2cccs2)cc1C	6	37	-12	-10	-7	-6	x	x	x
O=S(=O)(Nc1cccc2cccnc12)c1ccccc1	101*	100*	43	47	-14	29	19	100*	52*
Cc1nnc(SCC(=O)NC2CCCCC2)n1N	-5	-14	x	4	-12	x	x	x	x
COCCn1c(C)cc(C2=NNC(=Nc3ccc(OC)cc3)SC2)c1C	-11	1	-3	-2	-10	-31	x	x	x
CCOC(=O)C1CCN(C(=O)Cn2nc(C)n3c(cc4cc(F)ccc43)c2=O)CC1	-6	5	-21	2	6	4	x	x	x
COc1ccc(OCC(=O)Nc2ccc3c(c2)nc(CCN2CCC(C)CC2)n3C)cc1	-17	9	2	18	-4	x	x	x	x
CC1(C2CC2)NC(=O)N(CC(=O)Nc2ccc(F)cc2F)C1=O (centres undefined)	4	10	x	0	11	3	x	x	x
COc1cccc(N2CCN(c3ncnc4c3[nH]c3ccccc34)CC2C)c1 (centres undefined)	54*	100*	8	x	16	58	79*	98*	3
O=S(=O)(Nc1ccc2ccccc2n1)c1ccccc1	1	6	-8	48	-18	-1	x	x	x
